Measured values: the supplement of paper PMC12632987

T1: FBXL12, Q9NXK8
T1 chain: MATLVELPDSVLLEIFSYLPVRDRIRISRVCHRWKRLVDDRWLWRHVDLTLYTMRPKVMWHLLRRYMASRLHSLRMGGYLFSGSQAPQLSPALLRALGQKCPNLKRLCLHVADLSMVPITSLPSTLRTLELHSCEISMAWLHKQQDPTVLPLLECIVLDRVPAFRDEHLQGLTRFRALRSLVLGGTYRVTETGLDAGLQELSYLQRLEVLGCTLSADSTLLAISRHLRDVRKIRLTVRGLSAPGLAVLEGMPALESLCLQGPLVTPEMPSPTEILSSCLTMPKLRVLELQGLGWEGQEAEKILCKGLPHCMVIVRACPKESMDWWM


Target: T1, FBXL12, Q9NXK8
Experiment: median log2 fold change of GCK-ALFA target abundance (FLAG IP / Myc IP barcode read proportion) (log2 ratio); each designed protein is fused to an ALFA-tag nanobody in HEK293 cells to bring the named protein to FLAG-tagged glucokinase (GCK); Myc marks an untargeted standard; higher = target protein stabilised (more abundant)
Conditions: target protein: 3xFLAG-MCP-GCK-ALFA reporter; HEK293 landing pad (RPLP)
In short: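 An ALFA-nanobody-fused binder library was recombined into HEK293 landing-pad cells and induced with 2 μg mL^−1 doxycycline. Cells were transfected with a plasmid expressing a FLAG-tagged target and a Myc-tagged standard. After 48 h, lysates underwent anti-FLAG and anti-Myc immunoprecipitation, and circular RNA barcodes were reverse transcribed, amplified and sequenced. Target abundance is the per-binder median log2 ratio of FLAG to Myc barcode read proportions. Barcodes needed ≥10^−7 proportion in both replicates, binders ≥3 barcodes per replicate, and a 10^−6 pseudocount was added; the two replicates were pooled.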

Row | Binder | median log2 fold change
1 | FBXL12_hotspot_59_75 (protein) MLEIRVSAHPDESLEAIKRTVEYAIEMIKELIKRGRIEDAKAAIRSVTRSVTEIVIRKGNEELAEHFLELLEELKEIANEEVKKVIEEAMEEFRERVAAA | -0.31
2 | FBXL12_hotspot_67_86 (protein) MLRLLVIRIRAETVEEARRSLALAEAYVRAARARGWRVLVVAWAATPEVAALFRERLAELEREYGARTVLIEDRENGEEELARTTARLKAELLAEMDEEE | -0.304
3 | FBXL12_hotspot_59_79 (protein) MRRIIVRGEPEQVIKQTRALADALIALIDEHRGTPEQARLEDMLVGLFEETIKYAKEIGDVELLETIVELADRALPHVSPEYQKRIEELRKEALEAIKKL | -0.207
4 | FBXL12_hotspot_59_83 (protein) MIEVRVRGPVEEALRRALELLRAARELLKKHKDSPLYPRILEIFESALREAVRLAVEAGDEEALREAEEIVEEAEKVVSPEDAERLREALERAKREAEEE | -0.0926
5 | FBXL12_hotspot_59_80 (protein) MRVIRISGEPEQRIRQFELYSDALIELIKEHKGTPEAERLEEMLVGLFKYMLEVAKKEKNVELLETLVKQARKALPHVSPEYAKELEKIIKEAEKAIAEL | -0.4
6 | FBXL12_hotspot_59_72 (protein) MRRVVVRGPPEQALAQALALLEALLALLVEHEGTPDEPRLLELLESTYRELLRTARALGDAAAIERARAAIEAAKARLSPATAARLAEAVARAEAEVEAE | -0.077
7 | FBXL12_hotspot_59_82 (protein) MVTVRVRGPLEQALAQALALLRAATALLAELADSPKRPKLLEIYKAVLREAVRLATEAGDEEALAEIERLLAEARAAVSPEDAAELEEAYAEARREAAAA | -0.218
8 | FBXL12_hotspot_59_84 (protein) MRKVVIRGPPEQALANALALLRAAVELLKEHAGSELAPRILEFFLSTLKEAVRAAIALGDEEALEEIERLVEEAQEAVDEEDARRLREALERAREEAEAA | -0.544
9 | FBXL12_hotspot_59_81 (protein) MRRIIIRGEPEQRLRQFEALAKALIELIKEHKGTPEAERLEEMLVGLFEEALKYAKEEKDVELLEALIKLAKEALPYVSPEYQKRLEKIIEEAEKAIKEF | -0.417
10 | FBXL12_hotspot_59_85 (protein) MRVVIVRGPVEEAARRITELLEAIAELLREIPQDERAERLVEIALSLLEEAVRLVEEGLDEELARRVIEAAERAAEEATPEQAERLNEAIERLREAIERR | -0.444
11 | FBXL12_hotspot_109_4 (protein) MTRILVGAATTPEAARHTFSTIVEIAKGLKDEEVIAVLVVLDDPEMRAIAERAAEELRALGAEVRLEVAPTLEALEAARARLLAEAEAEADARDAAAAAA | -0.542
12 | FBXL12_hotspot_59_78 (protein) MRRIIISGEPEQRIKNLKELSDALIELIDKHKGTPEAERLEEMLVGLFEEALEQAKKEKDLELLETLKKEIEKAKPHVSPEYAEKLEELLKEVEKEIAEL | 0.0323
13 | FBXL12_hotspot_59_74 (protein) MLEIRVSAHPDESTEQIKNTIRYAVEMIKELIERGLIEDAIAAIRSLGRSVTEIVIRRKNEEVYNFFLELLEELKEIANPEVKKVIDEVIKEFKERVKKA | 0.185
14 | FBXL12_hotspot_59_73 (protein) MVEVVIRGPLEQAIEQALALLKAAAELIVKHEGTEKQERLVSIFISTLRELYRLAAEAGDEEAIEEADKIVKELMEKVDPETAAKLKAEREAIKKELAAA | -0.363
15 | FBXL12_hotspot_59_76 (protein) MRRIILRGPPEQRRANLVAYSDALIKLIKEHKGTPEAERLEEMLVGLFEEALRQAEAERDRALLETLAEQVKKAIPFVSPEYAKRLEEILERIERALAEL | -0.366
16 | FBXL12_hotspot_59_77 (protein) MRRIIISGPSEQRIRNLREFSDALIELIDKHKGTPEAERLEEMLVGLFEESLKIAKEEKDVELLKELKKLVEEAIPHVSPEYAERLKKILEEIEKELAEL | 0.0852
